Read-out in experiment [1]: Human Leukocyte Antigen - DR isotype (HLADR), HLA-DRA (gene 3122)
Put plainly: BSK_3C_HLADR: BioMAP Diversity Plus: 3C Assay for Human Leukocyte Antigen - DR isotype (HLADR) Biomarker Activity (AID 2283019).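 As to outcome: ELISA of cell-surface HLA-DR on HUVEC 24 h after dosing.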 Conditions: primary human endothelial cells (HUVEC); actives raise or lower the signal. In a few lines: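 Endothelial cells from human umbilical vein are treated with test chemical; after 24 h, HLA-DR levels are measured by ELISA. Data are fitted in both directions using DMSO as the baseline.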

Read-out in experiment [2]: Interleukin-8 (IL8), CXCL8 (gene 3576)
Kind of experiment: BSK_CASM3C_IL8: BioMAP Diversity Plus: CASM3C Assay for Interleukin-8 (IL8) Biomarker Activity (AID 2283042).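 Also: IL-8 protein level quantified by ELISA.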 As to conditions: primary human coronary artery smooth muscle cells; actives raise or lower the signal.

Read-out in experiment [3]: Monokine induced gamma interferon (MIG), CXCL9 (gene 4283)
Kind of experiment: BSK_CASM3C_MIG: BioMAP Diversity Plus: CASM3C Assay for Monokine induced gamma interferon (MIG) Biomarker Activity (AID 2283048).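 Also: MIG protein level measured by ELISA.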 As to conditions: primary human coronary artery smooth muscle cells; actives raise or lower the signal.

Read-out in experiment [4]: Urokinase-type plasminogen activator receptor (uPAR), PLAUR (gene 5329)
Kind of experiment: BSK_CASM3C_uPAR: BioMAP Diversity Plus: CASM3C Assay for Urokinase-type plasminogen activator receptor (uPAR) Biomarker Activity (AID 2283054).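 Also: cell-surface uPAR protein level quantified by ELISA.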 As to conditions: primary human coronary artery smooth muscle cells; actives raise or lower the signal.

Read-out in experiment [5]: Intercellular Adhesion Molecule 1 (ICAM1), ICAM1 (gene 3383)
Kind of experiment: BSK_KF3CT_ICAM1: BioMAP Diversity Plus: KF3CT Assay for Intercellular Adhesion Molecule 1 (ICAM1) Biomarker Activity (AID 2283067). As to conditions: primary human keratinocytes with fibroblasts; actives raise or lower the signal. The gist of the method:
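Dose the keratinocyte/fibroblast co-culture, wait 24 h, measure ICAM-1 by ELISA, then fit increases or decreases against DMSO. Cytotoxicity is checked in parallel cultures by SRB total-protein staining.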

Read-out in experiment [6]: Vascular cell adhesion molecule 1 (VCAM1), VCAM1 (gene 7412)
Put plainly: BSK_LPS_VCAM1: BioMAP Diversity Plus: LPS Assay for Vascular cell adhesion molecule 1 (VCAM1) Biomarker Activity (AID 2283086). Conditions: primary human HUVEC with PBMC; actives raise or lower the signal. The gist of the method: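 HUVEC + PBMC co-culture, LPS system; compound 24 h; VCAM-1 by ELISA; bidirectional fit vs DMSO control; parallel SRB (0.1%, TCA-fixed, 560 nm) for cytotoxicity.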

Read-out in another experiment: CD40, CD40 (gene 958)
Put plainly: BSK_SAg_CD40: BioMAP Diversity Plus: SAg Assay for CD40 Biomarker Activity (AID 2283088). As to conditions: primary human HUVEC with PBMC; actives raise or lower the signal. The gist of the method:
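Fluorescence ELISA read-out of CD40 from umbilical vein endothelium plus peripheral blood mononuclear cells, sampled 24 h after dosing. Values come from bidirectional curve fitting with DMSO as baseline.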

The nature of experiment [7]: BSK_SAg_PBMCCytotoxicity: PBMC Cytotoxicity Assessment in the BioMAP Diversity Plus: SAg Assay (AID 2283093).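 Also: PBMC viability measured as Alamar Blue reduction fluorescence at 546/580 nm; fitted both ways against DMSO so a hit may be loss or gain of signal.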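 As to AC50: PBMC superantigen activated with SEB plus TSST-1 one hour after compound addition.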 Conditions: primary human HUVEC with PBMC. The gist of the method:
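Compound added to 75,000 PBMC/well for 1 h; SEB and TSST-1 then added at 20 ng/mL final each; 90 h incubation; Alamar Blue 6 h; read 546/580 nm ex/em. Activity fitted bidirectionally relative to DMSO baseline.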

Read-out in experiment [8]: Interleukin-8 (IL8), CXCL8 (gene 3576)
Kind of experiment: BSK_SAg_IL8: BioMAP Diversity Plus: SAg Assay for Interleukin-8 (IL8) Biomarker Activity (AID 2283094). Conditions: primary human HUVEC with PBMC; actives raise or lower the signal. The gist of the method:
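ELISA read-out of IL-8 in a primary human vascular co-culture (umbilical vein endothelium plus PBMC), taken 24 h after compound addition. Values derive from bidirectional fits against DMSO negative controls.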

Experiment [9] can be described thus: BSK_SAg_SRB: Viability Assessment in the BioMAP Diversity Plus: SAg Assay (AID 2283096).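 Also: cells read one day after compound addition; hits may be either gain or loss of signal compared with DMSO.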 As to conditions: primary human HUVEC with PBMC. The gist of the method:
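Total protein by sulforhodamine B staining, 24 h after dosing, in HUVEC–PBMC co-culture; DMSO-referenced bidirectional fitting.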

Experiment [10] is described as follows: CCTE_Harrill_HTTr_CellCount_MCF7: CCTE's Cell Proliferation Assessment for the High-Throughput Transcriptomics (HTTr) Platform, Harrill Lab (AID 2284012; active = hit-call score of the fitted dose curve at least 0.9, where 1 is the maximum;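 also: count of Hoechst-stained nuclei per well by high-content imaging in MCF-7 cells; cells exposed to compound for six hours; intended direction is loss of nuclei count meaning fewer cells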). In a few lines:
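Chemicals in eight-point dilution series are added to MCF-7 cells for six hours, nuclei are stained with Hoechst and imaged, and per-well nuclei counts are fitted in both directions relative to DMSO controls.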

Experiment [11] is described as follows: BSK_3C_Vis: BioMAP Diversity Plus: 3C Assay for Morphology Visualization (AID 2283025).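 Also: fitted both ways so gain or loss versus DMSO counts.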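 As to AC50: light microscopy image of cell morphology used as background control.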 Conditions: primary human endothelial cells (HUVEC). The gist of the method: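 Chemicals were added to primary human umbilical vein endothelium, cells were incubated 24 h, and morphology was then visualized by light microscopy. Gain or loss of signal was fitted bidirectionally relative to DMSO.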

Read-out in experiment [12]: Vascular endothelial growth factor receptor 2 (Homo sapiens) (UniProt P35968)
Put plainly: BSK_4H_VEGFRII: BioMAP Diversity Plus: 4H Assay for Vascular endothelial growth factor receptor 2 (VEGFR2) Biomarker Activity (AID 2283031).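 As to AC50: cell-surface VEGFR2 protein level quantified by ELISA.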 As to conditions: primary human endothelial cells (HUVEC); actives raise or lower the signal. The gist of the method: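 VEGFRII levels on human vascular endothelial primary cells were determined by ELISA at 24 hours post-dosing, with gain- or loss-of-signal fitted against DMSO controls.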

Read-out in experiment [13]: Transforming growth factor beta 1 (TGFb1), TGFB1 (gene 7040)
Kind of experiment: BSK_BE3C_TGFb1: BioMAP Diversity Plus: BE3C Assay for Transforming growth factor beta 1 (TGFb1) Biomarker Activity (AID 2283036). As to conditions: primary human bronchial epithelial cells; actives raise or lower the signal. In a few lines:
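Primary human lung bronchial epithelial cells; compound exposure 24 h; TGF-b1 by ELISA; bidirectional fit, DMSO baseline. Parallel SRB total-protein staining for cytotoxicity.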

Read-out in experiment [14]: Transforming growth factor beta 1 (TGFb1), TGFB1 (gene 7040)
Kind of experiment: BSK_KF3CT_TGFb1: BioMAP Diversity Plus: KF3CT Assay for Transforming growth factor beta 1 (TGFb1) Biomarker Activity (AID 2283072). Conditions: primary human keratinocytes with fibroblasts; actives raise or lower the signal. The gist of the method:
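Primary human skin cells (keratinocytes, foreskin fibroblasts) were co-cultured, exposed to test chemical and sampled at 24 h. TGF-b1 levels were measured by ELISA and fitted bidirectionally relative to DMSO.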

Read-out in experiment [15]: C-C motif chemokine 2 (Homo sapiens) (UniProt P13500)
Put plainly: BSK_KF3CT_MCP1: BioMAP Diversity Plus: KF3CT Assay for Monocyte Chemoattractant Protein 1 (MCP1/CCL2) Biomarker Activity (AID 2283073). As to conditions: primary human keratinocytes with fibroblasts; actives raise or lower the signal. In a few lines: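 Keratinocytes and foreskin fibroblasts were co-cultured, dosed with chemical, and sampled 24 h later. MCP-1 was quantified by ELISA, and the endpoint was analyzed with bidirectional fitting using DMSO as negative control.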

A short description of experiment [16]: BSK_BT_Bcell_Proliferation: Viability Assessment in the BioMAP Diversity Plus: BT Assay for B cell Proliferation (AID 2284227). As to conditions: primary human B cells with PBMC. In a few lines: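 Human B cells co-cultured with PBMC were dosed with test chemicals and relative cell number was quantified by SRB staining at 72 h. Cells were fixed in 10% TCA, stained with 0.1% SRB and read at 560 nm. Activity was fitted in the positive direction against DMSO.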

Read-out in experiment [17]: Interleukin 6 (IL6), IL6 (gene 3569)
Put plainly: BSK_BT_xIL6: BioMAP Diversity Plus: BT Assay for Interleukin 6 (IL6) Biomarker Activity (AID 2284228). As to conditions: primary human B cells with PBMC. In a few lines: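 Chemical added to human B cell/PBMC co-culture → 24 h → supernatant IL-6 by Luminex xMAP → fit vs DMSO baseline, upward direction.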

Read-out in experiment [18]: Interleukin 17A (IL17A), IL17A (gene 3605)
Put plainly: BSK_BT_xIL17A: BioMAP Diversity Plus: BT Assay for Interleukin 17A (IL17A) Biomarker Activity (AID 2284229). As to conditions: primary human B cells with PBMC. In a few lines: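 Chemicals were added to a human B cell and PBMC co-culture. After 24 h, secreted IL-17A was measured with Luminex xMAP. Curves were fitted in the positive direction, with DMSO wells as baseline.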

Read-out in experiment [19]: Collagen IV, COL4A1 (gene 1282)
Put plainly: BSK_MyoF_CollagenIV: BioMAP Diversity Plus: MyoF Assay for Collagen IV Biomarker Activity (AID 2284247). Conditions: primary human lung fibroblasts. The gist of the method:
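Steps: dose human lung fibroblasts; culture 24 h; quantify Collagen IV by ELISA; fit increase versus DMSO control. Parallel SRB total-protein staining (0.1% SRB after 10% TCA fixation, 560 nm) tracks overt cytotoxicity.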

Records with an inconclusive call do not appear. Active and inactive are the calls of the source. The calls were made as follows, unless noted: active = hit-call score of the fitted dose curve at least 0.9, where 1 is the maximum; inactive = score below 0.9.

With `COc1ccc(CO)cc1`, the result in experiment [1], in experiment [2], in [3], in [4], in experiment [5] and in [6] was inactive. Moreover, the outcome with CD40, CD40 (gene 958) is “inactive”; in [7], “inactive”; in experiment [8], “inactive”; in [9], “inactive”.
In the case of `COc1ncc(F)c2nc(S(=O)(=O)Nc3c(F)cccc3F)nn12`, the compound was called inactive in experiment [10].
`O=S(=O)(c1ccccc1)c1ccccc1`: the result in [1], in experiment [11], in experiment [12], in experiment [13], in experiment [2] and in experiment [3] was inactive. Also, the outcome was “inactive” in experiment [4]; “inactive” in experiment [5]; “inactive” in experiment [14]; “inactive” in experiment [15]; “inactive” in experiment [6]; “inactive” in the experiment with CD40, CD40 (gene 958). Moreover, the outcome in [7], in experiment [8], in [9], in [10], in experiment [16] and in [17] was inactive. The result in [18] and in experiment [19] was inactive.
As a reminder, the AC50 is the concentration at which the activity in the assay is half-maximal. Consider `O=C(CCl)c1ccccc1`, for which the AC50 in experiment [1] was 3.04 µM (active); in experiment [11], 4.12 µM (active); in [2] it was 11.2 µM (active); in [3], 10.5 µM (active); in experiment [4] it was 10.4 µM (active); in experiment [5] it was 21.3 µM (active). The AC50 in experiment [14] was 25.7 µM (active); in experiment [15], 32 µM (active); in [6] it was 3.68 µM (active); with CD40, CD40 (gene 958), 5.77 µM (active); in [7], 4.68 µM (active); in [8], 5.88 µM (active). Also, the concentration at half-maximal activity (AC50) in experiment [9] was 14 µM (active). The outcome in experiment [12] and in experiment [13] was inactive.
With `CCC[N+](=O)[O-]`, the call in [10] was inactive.
On to `CNC(=O)Oc1cc(C)c(SC)c(C)c1`, for which the AC50 in experiment [1] is 24.6 µM (active); in experiment [4], 20 µM (active); in experiment [6], 20 µM (active); with CD40, CD40 (gene 958), 16.7 µM (active); in experiment [16], 20.1 µM (active); in experiment [17] it was 8.6 µM (active). Besides, the AC50 in experiment [18] is 11.5 µM (active). Moreover, the outcome in experiment [11], in experiment [12], in experiment [13], in [2], in experiment [3] and in experiment [5] was inactive. In addition, the result in [14], in experiment [15], in experiment [7], in experiment [8], in experiment [9] and in experiment [10] was inactive. Also, in experiment [19], the outcome was inactive.
In the case of `C=CC(=O)OCC(CC)CCCC` (stereo unspecified), the half-maximal activity concentration (AC50) in experiment [1] is 31.9 µM (active); in [14], 0.164 µM (active); in experiment [6], 7.48 µM (active). Further, the outcome in [11], in experiment [12], in [13], in [2], in [3] and in [4] was inactive. Besides, the outcome in experiment [5] was “inactive”; in experiment [15] it was “inactive”; with CD40, CD40 (gene 958), “inactive”; in [7] it was “inactive”; in [8], “inactive”; in [9], “inactive”. The compound was called inactive in experiment [10], in [16], in experiment [17], in [18] and in [19].
`CC(C)CCCCCCCOP(=O)(Oc1ccccc1)Oc1ccccc1`: the AC50 in experiment [1] is 6.74 µM (active); in [11] it was 5.61 µM (active); in [12], 10.9 µM (active); in experiment [14], 20 µM (active); in experiment [15], 31.4 µM (active); in experiment [6], 27.8 µM (active). The AC50 with CD40, CD40 (gene 958) is 26.2 µM (active); in [7], 31 µM (active); in experiment [8] it was 11.9 µM (active); in [9], 25.9 µM (active); in experiment [16], 29.5 µM (active); in experiment [17], 26.1 µM (active). For the same compound, in experiment [18], the AC50 is 19.5 µM (active). Moreover, the outcome in experiment [13], in experiment [2], in [3], in [4], in experiment [5] and in [19] was inactive.

The values above are taken from PubChem BioAssay (EPA / NIEHS).
